Source: PubChem BioAssay (National Center for Advancing Translational Sciences (NCATS))
This is a sample that favours compounds with a hit; in the whole collection about 3.2% have one here.
ALOX15B inhib: qHTS Assay for Inhibitors of 15-hLO-2 (15-human lipoxygenase 2). purified 15hLO-2, xylenol orange hydroperoxide absorbance. hit rate 0.56% among 110,000. Polyunsaturated fatty acid lipoxygenase ALOX15B (Homo sapiens), O15296. Potency, µM (top dose mostly 57.1 µM), hits mostly inhibitors; also: nearly all actives have a fitted effect of over 60% in size
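Read-out: hydroperoxide product oxidises ferrous iron, measured as xylenol orange complex via the 573-to-405 nm absorbance ratio after 30 min. Reaction: 50 nM enzyme, 15 min compound preincubation, 45 uM arachidonic acid, 90 min RT, Hepes pH 7.5 with Triton X-100.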
ERK AVP block: qHTS Assay for Inhibitors of the ERK Signaling Pathway using a Homogeneous Screening Assay. AID 995, 2007. hit rate 0.99% among 72,000. HEK293-V1b, vasopressin-stimulated pERK AlphaScreen. Potency, µM (titrated, usually from 57.5 µM), hits mostly inhibitors; also: nearly all actives have a fitted effect of over 55% in size
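HEK293 cells stably expressing V1b receptor, seeded overnight in 1% FBS, were treated with compounds for 30 min at 37C, then stimulated 5 min with 25 nM vasopressin; phospho-ERK read by AlphaScreen SureFire after lysis.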
ALOX15 inhib: qHTS Assay for Inhibitors of 15-hLO (15-human lipoxygenase); Polyunsaturated fatty acid lipoxygenase ALOX15 (Homo sapiens), P16050; purified 15hLO-1, xylenol orange hydroperoxide absorbance; Potency, µM (top dose mostly 57.1 µM), actives largely listed as inhibitors; hit rate 1.4% among 74,000; AID 887, 2007; also: nearly all actives have a fitted effect of over 55% in size
Target sequence (P16050 whole entry, looked up): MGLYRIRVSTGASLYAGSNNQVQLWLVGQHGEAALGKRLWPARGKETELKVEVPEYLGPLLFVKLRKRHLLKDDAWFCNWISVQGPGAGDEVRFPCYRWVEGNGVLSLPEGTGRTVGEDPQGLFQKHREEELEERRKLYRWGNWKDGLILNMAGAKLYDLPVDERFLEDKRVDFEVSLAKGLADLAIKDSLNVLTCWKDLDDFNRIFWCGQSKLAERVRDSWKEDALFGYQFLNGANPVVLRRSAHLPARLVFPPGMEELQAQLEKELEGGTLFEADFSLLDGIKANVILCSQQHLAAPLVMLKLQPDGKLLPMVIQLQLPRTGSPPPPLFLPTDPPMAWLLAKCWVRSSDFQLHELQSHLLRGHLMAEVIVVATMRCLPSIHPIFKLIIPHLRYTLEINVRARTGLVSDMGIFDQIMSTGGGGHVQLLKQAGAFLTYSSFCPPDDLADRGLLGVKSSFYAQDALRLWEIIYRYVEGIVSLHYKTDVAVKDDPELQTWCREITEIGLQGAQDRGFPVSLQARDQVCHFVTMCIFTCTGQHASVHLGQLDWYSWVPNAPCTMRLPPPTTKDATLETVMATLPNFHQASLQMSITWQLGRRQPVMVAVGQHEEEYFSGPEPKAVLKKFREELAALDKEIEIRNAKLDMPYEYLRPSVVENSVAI
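Readout: Fe(III)-xylenol orange absorbance, 573-to-405 nm ratio as reaction progress. Enzyme 40 nM purified human 15hLO-1, substrate 50 uM arachidonic acid, 6 min RT after 15 min compound preincubation; Hepes pH 7.5 buffer with Triton X-100.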
CRE-bla Fsk: Cell signaling CRE-BLA (Fsk stim) | Potency, µM (highest dose often 38.2 µM), hits mostly activators | hit rate 2.5% among 71,000 | CHO CRE-bla reporter (cAMP response element driving beta-lactamase), forskolin EC10, beta-lactamase ratio; active = well fitted activation curve with a large enough effect in the signal ratio, with a control signal flat, not every such curve was filed as active; inconclusive = small, poorly fitted or top-dose-only effect, or effect the other way, or a change in a side signal; the % refers to the signal ratio
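Modulation of forskolin-driven signalling is measured in CHO cells carrying a CRE-controlled beta-lactamase reporter. Cells are stimulated with EC10 NKH 477 in the presence of titrated compound for 3 h at 37 °C, then loaded with CCF4 for 2 h at room temperature.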
Numbers stand for hits; [ ] = remark or other dose. Unless noted, calls follow the shape of the dose curve; as a rule, active = well fitted inhibition curve with a large enough effect; inconclusive = small, poorly fitted or top-dose-only effect; inactive = no such curve, though single readings can be large or run the other way.

COC(=O)[C@@]1(Cc2ccc(OC)cc2)[C@H]2c3cc(C(=O)N4CCCC4)n(CCc4ccc(OC)c(Br)c4)c3C[C@H]2CN1C(=O)c1ccccc1 was read as ALOX15B inhib inactive, ERK AVP block inactive and CRE-bla Fsk inactive.
Screening Cc1nc(NCCc2ccc(S(N)(=O)=O)cc2)c2c(C)c(C)sc2n1 returned ALOX15B inhib inactive.
`O=C(c1cc(-n2cnnc2)ccc1Cl)N1CCN(c2nc(-c3ccccc3)cs2)CC1` gave ALOX15B inhib inactive, ERK AVP block 25.1µM, ALOX15 inhib inactive and CRE-bla Fsk inactive.
CCOCCCNC(=O)c1cn(C)c(=O)c2cc(OC)c(OC)cc12 was read as ALOX15B inhib inactive, ERK AVP block inactive, ALOX15 inhib inactive and CRE-bla Fsk 5.01µM.
Cc1ccc(O)c(-c2cc(C(F)(F)C(F)F)[nH]n2)c1 was read as ALOX15B inhib inactive, ERK AVP block inactive, ALOX15 inhib inconclusive and CRE-bla Fsk inactive.
Screening N#C/C(=C\c1ccc(N2CCOCC2)o1)c1nc2ccccc2[nH]1 returned ALOX15B inhib inactive.
Cc1cc(C)c2cc(CN(CCN3CCCC3)C(=O)Nc3ccc(F)cc3)c(=O)[nH]c2c1 was read as ALOX15B inhib inactive, ERK AVP block inactive, ALOX15 inhib inactive and CRE-bla Fsk inactive.
Screening C/C=C/c1ccc(O)c(OC)c1 returned ALOX15B inhib inactive, ERK AVP block inactive, ALOX15 inhib inactive and CRE-bla Fsk inactive.
For COc1cccc(Cn2c(=O)c(C)nc3cnc(N(C)C)nc32)c1 the results were ALOX15B inhib inactive, ERK AVP block inactive, ALOX15 inhib inactive and CRE-bla Fsk 12.6µM.
For COc1ccc(OC)c(-c2cc(C(=O)Nc3c(C)nn(Cc4ccccc4C)c3C)no2)c1 the results were ALOX15B inhib inactive, ERK AVP block inactive, ALOX15 inhib inactive and CRE-bla Fsk 3.16µM.
`Cc1cc(NC(=O)CSc2ccc3nnc(-c4cccs4)n3n2)no1` gave ALOX15B inhib inactive, ALOX15 inhib inactive and CRE-bla Fsk 10µM.
For CN1CCN(c2ncc3nc(-c4ccc(Cl)cc4)c(=O)n(CCC#N)c3n2)CC1 the results were ALOX15B inhib inactive, ERK AVP block inactive, ALOX15 inhib inactive and CRE-bla Fsk inconclusive.
`CC1(CC(=O)O)O[C@H]2CCCCC[C@H]2O1` (some centres not stated) (tested in a mixture with another compound) gave ALOX15B inhib inactive[11.4 µM], ERK AVP block inactive[11.5 µM], ALOX15 inhib inactive[11.4 µM] and CRE-bla Fsk inactive[7.6 µM].
`CC(=O)Nc1nc(C)c(-c2csc(Nc3ccc(O)cc3)n2)s1` gave ALOX15B inhib inconclusive, ERK AVP block inactive, ALOX15 inhib 12.6µM and CRE-bla Fsk inactive.
`COc1ccc(C(=O)N2CCN(C(=O)c3cc(OC)c(OC)c(OC)c3)CC2)cc1` gave ALOX15B inhib inactive, ERK AVP block inactive, ALOX15 inhib inactive and CRE-bla Fsk inactive.
For COC(=O)C1C2CC3c4[nH]c5cc(OC)ccc5c4CCN3CC2CC(OC(=O)c2cc(OC)c(OC)c(OC)c2)C1OC (configuration not stated) the results were ALOX15B inhib inactive, ERK AVP block inactive and ALOX15 inhib inactive.
For COC(=O)CC1Oc2cc3oc4c5ccccc5oc(=O)c4c3cc2O1 (configuration not stated) the results were ALOX15B inhib inactive and ERK AVP block inactive.
For COc1cccc(Cn2c(=O)c(C)nc3cnc(N4CCOCC4)nc32)c1 the results were ALOX15B inhib inactive, ERK AVP block inactive, ALOX15 inhib inactive and CRE-bla Fsk 3.2µM.
`CN1CCN(c2nc3c(c(=O)n(C)c(=O)n3C)n2CCSc2nc3ccccc3s2)CC1` gave ALOX15 inhib 1.6µM and CRE-bla Fsk inconclusive.
For CC(C)C(=O)N(c1ccc2oc(=O)sc2c1)S(=O)(=O)c1ccccc1 the results were ALOX15B inhib inactive.
For COc1cccc(Nc2ncc3nc(C)c(=O)n(C[C@H]4CCCO4)c3n2)c1 the results were ALOX15B inhib inactive, ERK AVP block inactive, ALOX15 inhib inactive and CRE-bla Fsk 2.51µM.
`CN1CCN(c2ncc3nc(-c4cc(F)cc(F)c4)c(=O)n(CCC#N)c3n2)CC1` gave ALOX15B inhib 20µM, ERK AVP block inactive, ALOX15 inhib inactive and CRE-bla Fsk inconclusive.
CCC/C=C(\CCC)C(NP(=O)(c1ccccc1)c1ccccc1)c1ccc(-c2ccccc2)cc1 (configuration not stated) was read as ALOX15B inhib inactive, ERK AVP block inactive and CRE-bla Fsk inactive.
`c1cncc(Nc2nc(-c3ccncc3)cs2)c1` gave ALOX15B inhib inactive, ERK AVP block 20µM, ALOX15 inhib inactive and CRE-bla Fsk inconclusive.
COc1cccc(Cn2c(=O)c(-c3cccs3)nc3cnc(N4CCN(C)CC4)nc32)c1 was read as ALOX15B inhib inactive, ERK AVP block inactive, ALOX15 inhib inactive and CRE-bla Fsk inconclusive.
COc1cccc(Cn2c(=O)c(-c3cc(F)cc(F)c3)nc3cnc(N4CCOCC4)nc32)c1 was read as ALOX15B inhib inactive, ERK AVP block inactive, ALOX15 inhib inactive and CRE-bla Fsk inconclusive.
Screening COc1cccc(-c2nccc(NCc3ccccc3OC)n2)c1 returned ALOX15B inhib inactive, ERK AVP block inconclusive, ALOX15 inhib 25µM and CRE-bla Fsk inactive.
Cc1cccc(N2CCN(C(=O)c3cn(C)c(=O)c4c3c3ccccc3n4C)CC2)c1C was read as ALOX15B inhib inactive, ERK AVP block 20µM, ALOX15 inhib inconclusive and CRE-bla Fsk inconclusive.
`Cc1ccc(CNc2ccc(N3CCOCC3)cc2)s1` gave ALOX15B inhib 16µM, ERK AVP block inactive, ALOX15 inhib 16µM and CRE-bla Fsk inactive.
`Oc1ccc(-c2nc(-c3ccc(F)cc3)c(-c3ccncc3)[nH]2)cc1` gave ALOX15B inhib inactive, ERK AVP block 7.94µM, ALOX15 inhib inconclusive and CRE-bla Fsk inconclusive.
CO[C@H]1COC(=O)C/C=C\[C@@H](C)COC(=O)[C@@H](CCSC)NC(=O)C/C=C\[C@@H]1C was read as ERK AVP block inactive[11.5 µM] and ALOX15 inhib inactive[11.4 µM].
`O=C(O)c1ccc(Cl)c(S(=O)(=O)Nc2ccccc2F)c1` gave ALOX15 inhib inactive.
